{"source": "ChEMBL document CHEMBL1201862", "about": "“PubChem BioAssay data set” (2004)", "test": "A High Throughput Confirmatory Assay used to Identify Novel Compounds that Inhibit Mycobacterium Tuberculosis in the absence of Glycerol using Purified and Synthesized Compounds (4).; call rule not given here", "format": "functional", "note": "Results with a measured potency or affinity are listed apart."}
{"smiles": "Cc1cc(Br)ccc1NC(=O)c1cnc(N2CCN(c3ccccn3)CC2)c2ccccc12", "values": [{"measurement": "IC90", "value": "> 51.1 µM (active)"}]}
